Screening data (PubChem)
Epigenetic derep: Quantitative High-Throughput Screen for Regulators of Epigenetic Control; Potency, µM (titrated, usually from 53.9 µM), inactives show at the top dose GFP activation, actives largely listed as activators; murine LDR cells, GFP reporter derepression, 30 h; 280,000 compounds, 0.2% hits; AID 1865, 2009; also: % of control where 0% means no effect; nearly all actives have a fitted effect of over 60% in size
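Murine LDR cells bearing a silenced CMV-driven GFP reporter were exposed to compound for 30 h at 37 C. After PBS washes, GFP-positive cells (20-120 um objects) counted by laser-scanning microplate cytometry.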
Nrf2 inh: Nrf2 qHTS screen for inhibitors. A549 ARE-Fluc reporter, luciferase luminescence, 18-24 h. Potency, µM (top dose mostly 46 µM), inactives show at the highest dose activity change, negative = inhibition, usual class: inhibitors. 360,000 compounds, 2.1% hits; also: % is scaled to controls: 0 for no effect and ±100 for the full control effect; nearly all actives have a fitted effect of over 60% in size
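Nrf2 function is reported as luminescence of an ARE-controlled luciferase in A549 cells. Compounds were tested at several concentrations, and a CellTiter-Fluor read on the same wells flagged cytotoxicity.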
Nrf2 activator: qHTS of Nrf2 Activators; AREc32 ARE-luciferase reporter (MCF7-derived line), luminescence, 24 h; Potency, µM (series often up to 46.1 µM), inactives show at the top dose activation, most hits filed as activators; 410,000 compounds, 0.31% hits; AID 624171, 2012; also: % of control where 0% means no effect; nearly all actives have a fitted effect of over 65% in size
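ARE-driven firefly luciferase activity in AREc32 cells measured after a 24 hr compound exposure at 37 deg C, using Steady-Glo reagent and a 30 min room-temperature hold.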
PINK1 expr mod: A Quantitative High throughput Screen to Identify Chemical Modulators of PINK1 Expression | PINK1 immunofluorescence, high-content cytometry, 24 h | Potency, µM (top dose mostly 76.6 µM), without a hit: top-dose activation (PINK1 increase), hits mostly activators | 410,000 compounds, 0.2% hits | AID 624263, 2012; active = well fitted activation curve with a large enough effect; inconclusive = small, poorly fitted or top-dose-only effect; cell line not stated here; also: % of control where 0% means no effect; nearly all actives have a fitted effect of over 65% in size
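Readout is PINK1 immunofluorescence, quantified alongside mitochondrial, cell and nuclear markers by laser-scanning microplate cytometry. Cells from a stable line were exposed to compound titrations (5 concentrations) for 24 hours, with CCCP controls.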
A549 tox: Nrf2 qHTS screen for inhibitors: counterscreen for cytotoxicity. A549 ARE-Fluc cells, CellTiter-Fluor viability, 18-24 h. Potency, µM (top dose mostly 46 µM), inactives show at the highest dose activity change, negative = cytotoxicity, usual class: inhibitors. 390,000 compounds, 0.16% hits; also: % is scaled to controls: 0 for no effect and ±100 for the full control effect
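A549 ARE_Fluc cells in 5% FBS OPTI-MEM were exposed to compounds in concentration-response for 18-24 h at 37 deg C. Viability was read by CellTiter-Fluor fluorescence (Ex 405/Em 525) after 30 min, before the luciferase read.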
An asterisk follows results filed as active; ? = inconclusive; . = no result given; ! = not active in a repeat; [ ] = dose if it differs, or a comment. This is a sample that favours compounds with a hit; in the whole collection about 2.4% have one here. Unless noted, calls follow the shape of the dose curve; as a rule, active = well fitted curve in the direction sought with a large enough effect; inconclusive = small, poorly fitted or top-dose-only effect, or another doubt; inactive = no such curve, though single readings can be large; an effect the other way counts as inactive or inconclusive. Potency is read from the fitted curve at half-maximal effect.

SMILES	Epigenetic derep	Nrf2 inh	Nrf2 activator	PINK1 expr mod	A549 tox
O=C(Nc1ccccc1)c1ccc(S(=O)(=O)Nc2cccc(O)c2)cc1	.	?	0%	5%	-1%
COCCN(CCOC)C(=O)c1ccc(Cc2nc3ccccc3[nH]2)cc1	-2%	.	.	.	.
CCCCCCCCCCn1c2c(c(=N)c3c1CCC3)CCC2	-1%	?	-5%	-1%	?
CCCOC(=O)c1cccc(NC(=O)COc2ccc([N+](=O)[O-])cc2)c1	3%	?	1%	4%	-24%
CCOC(=O)Nc1ccc2c(CNC(C)c3ccccc3OC)cc(=O)oc2c1 (stereo unspecified)	.	13µM*	4%	2%	?
CC(C)(C)c1ccc2c(c1)OC(C(=O)N/N=C\c1ccc(-c3cccc(C(=O)O)c3)o1)CO2 (stereo unspecified)	-1%	9%	-1%	0%	1%
N/C(=N\OC(=O)c1cccc(Br)c1)c1ccccc1	-1%	.	7.1µM*	15%[38.3 µM]	-1%
FC(F)(F)c1nc(-c2cccs2)ncc1-c1nnnn1-c1ccc(Cl)cc1	3%	23µM*	-2%	16%	?
CCOC(=O)c1sc2cccc(F)c2c1S(=O)(=O)NCc1ccccc1Cl	1%	-25%	?	0%	-18%
O=S(=O)(c1ccc2c(c1)OCCO2)N1CCN(S(=O)(=O)c2c(Cl)cc(C(F)(F)F)cc2Cl)CC1	.	-5%	.	.	-6%
Cc1ccc(-c2nc(CS(=O)(=O)CC(=O)N3CC(C)CC(C)C3)c(C)o2)cc1 (stereo unspecified)	-1%	21µM*	0%	-1%	-9%
CCOC(=O)Cn1c(=O)c2c(nc(N3CCOCC3)n2Cc2ccccc2)n(C)c1=O	-2%	9%	0%	1%	6%
CCN(CC)CCCC(C)NC(=O)c1ccc(-n2c(=O)c(=O)[nH]c3ccccc32)cc1 (stereo unspecified)	-4%	.	.	.	.
COc1ccc(NC(=O)c2cccs2)cn1	0%	?	4%	1%	0%
CCCCCCSc1cccc(-c2nc3ccc(C)cn3c2NCc2ccccc2)c1	.	-9%	-2%	25µM*	-10%
COc1ccccc1N1CCN(C(=O)c2ccc3c(c2)N(Cc2ccccc2)C(=O)c2ccccc2S3(=O)=O)CC1	-1%	-13%	3%	0%	-4%
CCOC(=O)C1=C(O)/C(=C/c2ccc(-c3ccccc3C(=O)O)o2)SC1=Nc1ccc(C)cc1	4%	-12%	3%	0%	-7%
O=C(CN1CC[n+]2c(-c3cccs3)csc21)c1ccc(-c2ccccc2)cc1	0%	?	4%	16µM*	-7%
CCOC(=O)NC(=O)CSc1nc(C)cc(C(F)(F)F)c1C#N	1%	-10%	3%	-3%	-5%
CSc1nccc(-c2cc(Cl)c3c(c2)CC(CNC(=O)c2ccc(C)nc2)O3)n1 (stereo unspecified)	.	.	.	2%	.
COC(=O)c1c(OCc2ccccn2)cc(=O)n2c1CCN(Cc1ccc3nsnc3c1)CC2	.	.	.	2%	.
C[C@H](NC(=O)N1CCn2c1nc1ccccc12)C(=O)NC1CCCCC1	.	1%	0%	-2%	-5%
N#CC1=C(NC=NCc2ccccc2)Oc2ccc3ccccc3c2C1c1ccccc1 (stereo unspecified)	.	18µM*	.	.	-23%
O=C(COc1ccc(Cl)cc1)Nc1sc2c(c1C(=O)Nc1cccc(Cl)c1)CCCC2	-2%	?	0%	1%	-3%
COc1ccc(C(O)c2nccc3cc(OC)c(OC)cc23)cc1OC (stereo unspecified)	1%	21µM*	2%	0%	-14%
SMILES	Epigenetic derep	Nrf2 inh	Nrf2 activator	PINK1 expr mod	A549 tox
c1coc(CNc2nc3nonc3nc2NCc2ccco2)c1	-1%	7.3µM*	26%	-2%	-18%
COc1cc(CN2CCN(Cc3ccc([N+](=O)[O-])cc3)CC2)c([N+](=O)[O-])cc1OC	1%	21µM*	3%	1%	-4%
COc1ccccc1N1CCN(C(=O)Cn2c(=O)nc(-c3ccccc3)c3cc(Cl)ccc32)CC1	-5%	.	1%	0%	0%
O=C1COc2ccc(C(=O)CSc3ccccc3C(=O)O)cc2N1	1%	-26%	0%	0%	0%
Cn1c(N2CCOCC2)c(/C=N/OC(=O)c2ccc(F)cc2)c2ccccc21	-1%	0.65µM*	0%	1%[38.3 µM]	-5%
CCc1ccc(C(=O)COC(=O)C(Cc2ccccc2)NC(=O)C2CCC(C)CC2)cc1 (stereo unspecified)	0%	?	0%	1%	-15%
COC(=O)c1cc(Cl)c(NC(=O)/C=C/c2ccc(Cl)cc2Cl)cc1OC	-1%	10%	-1%	14µM*!	0%
O=C1C(=Cc2cccc(Cl)c2)CCc2ccccc21	.	.	?	0%	.
CN(Cc1ccco1)c1ccnc(-c2cccc(C#N)c2)n1	.	.	.	-1%	.
O=C(c1[nH]nc2c1CCc1ccccc1-2)N1CCN(Cc2ccc3c(c2)OCO3)CC1	.	15µM*	1%	-1%	-17%
CCOc1ccc(S(=O)(=O)Nc2cccc(OC)c2)c2cccnc12	-1%	15µM*	7%	3%	-17%
Cc1cccc(N2CCN(C(=O)CNC(=O)Cc3ccccc3)CC2)c1C	.	?	4%	1%	-18%
CCC(C)NC(=O)c1ccc(-n2c(-c3ccccc3)cc3c2CCCC3)cc1 (stereo unspecified)	2%	18µM*	?	1%	-2%
COc1ccc(N(CC(=O)Nc2cc(C)ccc2OC)S(=O)(=O)c2c(C)noc2C)cc1	2%	8.2µM*	0%	2%	?
CC1=C(C(=O)OCC2CCCO2)C(c2ccccc2OC(C)C)C2=C(CC(c3ccco3)CC2=O)N1 (stereo unspecified)	0%	7%	0%	1%	7%
Cc1nc(NC(=O)c2cccs2)ccc1Br	1%	?	16µM*	-2%	3%
COc1cccc(C(=O)Nc2ccc3c(c2)CCCN3C(=O)c2cccs2)c1OC	-4%	21µM*	4%	-1%	-11%
O=C(CCc1nc(-c2ccc(Cl)cc2)no1)NC1CCCCC1	.	?	0%	0%	-10%
COc1ccc(C(=O)CC2(O)C(=O)N(CCc3ccccc3)c3ccc(Br)cc32)cc1OC (stereo unspecified)	1%	23µM*	6%	3%	?
COc1ccccc1NS(=O)(=O)c1cc([N+](=O)[O-])ccc1N/N=C/c1c(C)[nH]c2ccccc12	?	?	7%	9%[38.3 µM]	?
Cc1ccc(S(=O)(=O)N(CC(=O)NCCc2ccc(Cl)cc2)c2ccccc2C)cc1	-1%	26µM*	-1%	3%	?
O=C(c1cccc(C(=O)N(c2ccccn2)C2CCCCC2)c1)N(c1ccccn1)C1CCCCC1	-2%	16µM*	6%	-2%	-15%
